Results published in PubChem BioAssay (NCATS).
Inconclusive results are not listed. Activity calls are given as the source filed them. Unless noted, the call rests on the fitted dose curve; in most records, active means well fitted curve in the direction sought with a large enough effect; inconclusive means small, poorly fitted or top-dose-only effect, or another doubt; inactive means no such curve, though single readings can be large; an effect the other way counts as inactive or inconclusive.

What was measured:
[1] = Validation screen for small molecules that induce DNA re-replication in MCF 10A normal breast cells (AID 463097); further: nearly all actives have a fitted effect of over 60% in size; further: potency means the concentration at half of the fitted maximal effect
In short: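 Read-out is Hoechst total nuclear intensity by fluorescence scanning imager, flagging increased high-DNA-content nuclei. Compounds were incubated with MCF 10A cells for 48 hr (37 C, 5% CO2) before 40 min staining.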

[2] = target: Ubiquitin carboxyl-terminal hydrolase 2 (Homo sapiens) (UniProt O75604); assay: qHTS Validation Assay for Inhibitors of Ubiquitin-specific Protease USP2a Using CHOP2 as the Reporter (AID 463106)
In short: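 Inhibition is expressed relative to NEM as the full-inhibition control, with concentration-response curves classed by fit quality, magnitude and activity. Enzyme (USP2 core, 10nM) meets 25nM Ub-CHOP2 after compound preincubation; readings are taken at 60min.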

[3] = target: DNA polymerase III PolC-type (Bacillus subtilis (strain 168)) (UniProt P13267); assay: qHTS Validation Assay for the Inhibitors of DNA Replication in Gram-Positive Bacteria (AID 485295);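 further: reconstituted holoenzyme with PolC plus beta clamp SSB and primase; PicoGreen fluorescence of double-stranded DNA made on primed circular M13 template; series mostly up to about 57 µM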
In short: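 Double-stranded DNA product detected by PicoGreen fluorescence after EDTA quench. Compound incubated with B. subtilis holoenzyme (PolC, beta subunit, SSB, primase) before substrate addition; primed replication of M13Gori with dNTPs and NTPs at room temperature; DMSO defines 0% inhibition.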

[4] = target: Tumor susceptibility gene 101 protein (Homo sapiens) (UniProt Q99816); assay: qHTS Validation Assay for Iinhibitors of HIV-1 Budding by Blocking the Interaction of PTAP/TSG101 (AID 485342; calls by dose curve)
In short: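 Fluorescence polarization of 50 nM FITC-PTAP peptide bound to 10 uM Tsg101 binding domain was read after 20 min room-temperature incubation with compounds, in 10 mM HEPES pH 7.5, 0.15 M NaCl, 0.01% Tween 20.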

[5] = qHTS Validation Assay to Find Inhibitors of Chronic Active B-Cell Receptor Signaling (AID 485345; active means well fitted curve in the direction sought with a large enough effect in the main read-out, with a control signal flat, not every such curve was filed as active)
In short: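 TMD8 ABC-DLBCL cells with dox-inducible green luciferase–IκBα fusion and red native luciferase; compounds 46 uM–3 nM, 4 h at 37C with doxycycline in 0.5% FBS IMDM. Green/red ratio normalized to basal and 10 uM MG-132.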

[6] = Quantitative high throughput screen for delayed death inhibitors of the malarial parasite plastid, 48 hour incubation (AID 488752); further: nearly all actives have a fitted effect of over 65% in size; further: potency means the concentration at half of the fitted maximal effect
In short: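 First, compound was pinned into RPMI 1640 medium containing 0.5% Albumax. Next, reporter-parasite-infected erythrocytes were added to 2% hematocrit and 0.1% parasitemia. After 48 h at 37 C under 5% CO2, luciferase detection reagent was added and luminescence read.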

[7] = target: Thioredoxin reductase 1, cytoplasmic (Rattus norvegicus) (UniProt O89049); assay: qHTS Assay for Substrates of Mammalian Selenoprotein Thioredoxin Reductase 1 (TrxR1) (AID 488772);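 further: series mostly up to about 57 µM; a drop in NADPH fluorescence below the no-compound background marks a TrxR1 substrate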
In short: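 In this dual-purpose format, potential substrates are identified from the first fluorescence read after selenite addition, not from the 8-minute delta. Rat enzyme is preincubated with NADPH and then with compound at ~22 deg C.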

[8] = target: Beta-2 adrenergic receptor (Homo sapiens) (UniProt P07550); assay: qHTS validation assay of beta-arrestin-biased ligands of beta2-adrenergic receptor (AID 485366)
In short: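 Agonism was measured as beta-arrestin recruitment to recombinant beta2-AR, releasing tTA to drive luciferase. Cells were exposed for 18 hr at 37 degrees C to a series up to 46 microM. %Activity from corrected luminescence gave concentration-response curves.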

[9] = target: ATP-dependent 6-phosphofructokinase (Trypanosoma brucei brucei) (UniProt O15648); assay: qHTS Validation Assay to Find Inhibitors of T. brucei phosphofructokinase (AID 485368); conditions: outcome: dose series up to 57.5 µM
In short: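 ADP-Glo luminescence, two-step: residual ATP depleted, then ADP converted to ATP for luciferase. Enzyme 1.25 nM, F6P 0.5 mM, ATP 0.1 mM, pH 8.0 TEA buffer, 45 min RT. Curves fitted and classed by quality and efficacy.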

[10] = Quantitative high throughput screen for delayed death inhibitors of the malarial parasite plastid, 96 hour incubation (AID 488745); further: nearly all actives have a fitted effect of over 70% in size; further: potency means the concentration at half of the fitted maximal effect
In short: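 Readout is firefly luciferase luminescence from an integrated reporter in P. falciparum; lower signal marks inhibited growth. Cultures at 2% hematocrit and 0.1% parasitemia were treated with compound across two generations (96 h, 37 C, 5% CO2).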

Measured: Potency

Thioredoxin reductase 1, cytoplasmic (Rattus norvegicus), sequence (O89049 whole entry, looked up): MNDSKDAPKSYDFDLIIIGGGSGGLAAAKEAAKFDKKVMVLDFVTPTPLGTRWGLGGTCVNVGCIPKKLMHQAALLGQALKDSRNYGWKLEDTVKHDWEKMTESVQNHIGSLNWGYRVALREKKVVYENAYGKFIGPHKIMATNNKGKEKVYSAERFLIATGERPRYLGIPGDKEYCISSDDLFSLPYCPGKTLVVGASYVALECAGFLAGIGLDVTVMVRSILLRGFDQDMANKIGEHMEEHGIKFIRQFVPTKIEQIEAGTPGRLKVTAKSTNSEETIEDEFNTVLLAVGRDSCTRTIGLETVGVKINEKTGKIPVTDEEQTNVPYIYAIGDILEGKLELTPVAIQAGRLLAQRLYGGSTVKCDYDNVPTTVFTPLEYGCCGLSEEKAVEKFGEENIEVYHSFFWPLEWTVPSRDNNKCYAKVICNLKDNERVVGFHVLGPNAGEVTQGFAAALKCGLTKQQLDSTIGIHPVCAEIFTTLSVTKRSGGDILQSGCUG
Beta-2 adrenergic receptor (Homo sapiens), sequence (P07550 whole entry, looked up): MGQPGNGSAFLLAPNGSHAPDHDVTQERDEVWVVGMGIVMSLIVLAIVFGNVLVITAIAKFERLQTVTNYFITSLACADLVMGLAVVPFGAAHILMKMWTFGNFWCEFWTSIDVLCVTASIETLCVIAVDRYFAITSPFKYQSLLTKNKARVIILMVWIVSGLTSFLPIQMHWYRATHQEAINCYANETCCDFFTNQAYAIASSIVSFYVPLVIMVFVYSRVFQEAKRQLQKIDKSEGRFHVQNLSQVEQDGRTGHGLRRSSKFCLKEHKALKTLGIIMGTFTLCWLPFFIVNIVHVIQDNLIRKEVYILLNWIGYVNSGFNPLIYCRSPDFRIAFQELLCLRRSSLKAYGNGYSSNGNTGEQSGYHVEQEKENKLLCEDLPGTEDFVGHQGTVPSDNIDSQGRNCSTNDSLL
Ubiquitin carboxyl-terminal hydrolase 2 (Homo sapiens), sequence (O75604 whole entry, looked up): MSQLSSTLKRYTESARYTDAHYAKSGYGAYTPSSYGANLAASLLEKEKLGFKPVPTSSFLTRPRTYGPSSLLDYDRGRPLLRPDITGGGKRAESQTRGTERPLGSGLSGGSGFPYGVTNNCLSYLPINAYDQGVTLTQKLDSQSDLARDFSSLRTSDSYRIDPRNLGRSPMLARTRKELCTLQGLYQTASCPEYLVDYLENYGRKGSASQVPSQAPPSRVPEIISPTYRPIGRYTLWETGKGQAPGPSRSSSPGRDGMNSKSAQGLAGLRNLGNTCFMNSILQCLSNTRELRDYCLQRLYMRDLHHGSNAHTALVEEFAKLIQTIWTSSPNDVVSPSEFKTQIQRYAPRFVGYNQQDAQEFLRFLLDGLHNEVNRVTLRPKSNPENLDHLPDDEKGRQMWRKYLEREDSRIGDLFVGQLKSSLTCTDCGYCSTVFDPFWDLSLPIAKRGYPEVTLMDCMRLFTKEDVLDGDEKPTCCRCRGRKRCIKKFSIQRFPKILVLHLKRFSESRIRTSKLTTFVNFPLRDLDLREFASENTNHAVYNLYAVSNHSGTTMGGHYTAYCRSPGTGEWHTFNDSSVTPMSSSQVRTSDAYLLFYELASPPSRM
DNA polymerase III PolC-type (Bacillus subtilis (strain 168)), sequence (P13267 whole entry, looked up): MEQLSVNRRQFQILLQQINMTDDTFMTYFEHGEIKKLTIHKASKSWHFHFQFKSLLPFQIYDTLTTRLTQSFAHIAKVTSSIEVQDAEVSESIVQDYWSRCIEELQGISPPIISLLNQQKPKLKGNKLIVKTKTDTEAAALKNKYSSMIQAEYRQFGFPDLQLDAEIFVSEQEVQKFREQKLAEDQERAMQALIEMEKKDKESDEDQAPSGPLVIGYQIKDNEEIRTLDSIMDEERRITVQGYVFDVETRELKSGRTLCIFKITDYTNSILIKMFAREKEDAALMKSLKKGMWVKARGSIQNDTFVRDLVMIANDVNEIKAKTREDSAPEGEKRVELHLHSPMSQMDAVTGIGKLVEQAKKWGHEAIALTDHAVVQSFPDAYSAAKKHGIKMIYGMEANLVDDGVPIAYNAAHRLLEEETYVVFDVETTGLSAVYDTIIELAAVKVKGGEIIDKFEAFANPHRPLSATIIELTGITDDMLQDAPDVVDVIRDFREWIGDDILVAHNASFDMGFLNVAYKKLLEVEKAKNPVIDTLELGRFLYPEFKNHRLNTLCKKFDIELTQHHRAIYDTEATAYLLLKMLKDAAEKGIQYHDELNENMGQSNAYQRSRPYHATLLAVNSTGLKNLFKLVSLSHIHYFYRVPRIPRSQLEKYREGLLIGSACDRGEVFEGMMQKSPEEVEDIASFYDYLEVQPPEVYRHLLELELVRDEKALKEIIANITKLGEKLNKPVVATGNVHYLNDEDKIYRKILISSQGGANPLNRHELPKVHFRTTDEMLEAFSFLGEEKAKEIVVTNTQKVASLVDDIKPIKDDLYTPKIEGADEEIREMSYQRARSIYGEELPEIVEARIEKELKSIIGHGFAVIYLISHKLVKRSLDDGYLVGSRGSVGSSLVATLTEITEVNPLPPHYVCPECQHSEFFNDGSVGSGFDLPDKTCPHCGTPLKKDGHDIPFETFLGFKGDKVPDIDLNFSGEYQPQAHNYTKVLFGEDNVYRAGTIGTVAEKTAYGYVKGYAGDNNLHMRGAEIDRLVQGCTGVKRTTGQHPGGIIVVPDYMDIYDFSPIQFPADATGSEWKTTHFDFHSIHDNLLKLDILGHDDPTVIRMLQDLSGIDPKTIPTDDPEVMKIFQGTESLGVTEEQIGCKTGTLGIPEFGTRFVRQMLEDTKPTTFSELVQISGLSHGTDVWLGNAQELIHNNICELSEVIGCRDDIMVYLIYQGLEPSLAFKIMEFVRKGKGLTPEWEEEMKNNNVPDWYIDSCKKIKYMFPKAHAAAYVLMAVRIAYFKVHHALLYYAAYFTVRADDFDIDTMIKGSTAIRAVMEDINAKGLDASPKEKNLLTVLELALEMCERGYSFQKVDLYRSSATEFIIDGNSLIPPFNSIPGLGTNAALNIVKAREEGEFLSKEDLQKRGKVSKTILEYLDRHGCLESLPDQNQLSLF
Tumor susceptibility gene 101 protein (Homo sapiens), sequence (Q99816 whole entry, looked up, the tested form may be a part): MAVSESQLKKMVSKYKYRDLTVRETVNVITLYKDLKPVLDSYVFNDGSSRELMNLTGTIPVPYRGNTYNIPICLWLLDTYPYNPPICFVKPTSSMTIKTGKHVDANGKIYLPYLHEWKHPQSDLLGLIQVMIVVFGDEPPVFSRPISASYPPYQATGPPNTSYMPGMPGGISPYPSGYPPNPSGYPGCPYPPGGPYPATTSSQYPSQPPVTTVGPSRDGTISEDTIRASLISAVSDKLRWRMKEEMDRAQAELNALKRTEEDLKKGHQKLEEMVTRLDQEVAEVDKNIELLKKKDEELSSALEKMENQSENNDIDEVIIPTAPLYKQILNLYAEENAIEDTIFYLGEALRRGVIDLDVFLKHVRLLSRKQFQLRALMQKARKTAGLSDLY
ATP-dependent 6-phosphofructokinase (Trypanosoma brucei brucei), sequence (O15648 whole entry, looked up): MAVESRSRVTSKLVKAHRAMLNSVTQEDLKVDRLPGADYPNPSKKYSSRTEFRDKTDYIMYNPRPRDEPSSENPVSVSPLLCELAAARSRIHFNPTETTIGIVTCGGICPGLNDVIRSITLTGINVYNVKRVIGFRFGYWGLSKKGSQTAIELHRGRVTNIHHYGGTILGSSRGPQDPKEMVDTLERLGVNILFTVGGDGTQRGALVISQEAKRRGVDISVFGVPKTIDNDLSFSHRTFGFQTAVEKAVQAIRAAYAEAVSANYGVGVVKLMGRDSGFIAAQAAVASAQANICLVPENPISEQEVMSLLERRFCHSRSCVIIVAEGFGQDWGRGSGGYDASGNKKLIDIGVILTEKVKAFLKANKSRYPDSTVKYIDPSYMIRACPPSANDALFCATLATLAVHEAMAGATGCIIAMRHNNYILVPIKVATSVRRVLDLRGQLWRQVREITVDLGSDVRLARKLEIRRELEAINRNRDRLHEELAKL

CCCCCN(CCCCC)C(=O)C(CCC(=O)O)NC(=O)c1ccc(Cl)c(Cl)c1 (stereo not given)
inactive: [1] | [2] | [3] | [4] | [5] | [6] | [7]

CN(C)CCN(Cc1cccs1)c1ccccn1
inactive: [1] | [2] | [3] | [4] | [5] | [8] | [9] | [6] | [7]

CCCN(CCC)CCc1cccc2c1CC(=O)N2
inactive: [1] | [2] | [3] | [4] | [5] | [8] | [7]

O=C(O)CN(CCN(CC(=O)O)CC(=O)O)CCN(CC(=O)O)CC(=O)O
inactive: [1] | [2] | [3] | [4] | [5] | [8] | [7]

O=C1CC2(CCCC2)CC(=O)N1CCCCN1CCN(c2ncccn2)CC1
inactive: [1] | [2] | [3] | [4] | [5] | [8] | [10] | [6] | [7]

CCCNC(C)C(=O)Nc1ccccc1C (stereo not given)
inactive: [1] | [2] | [3] | [4] | [5] | [8] | [7]

CO[C@@]1(NC(=O)CSCC#N)C(=O)N2C(C(=O)O)=C(CSc3nnnn3C)CS[C@@H]21
inactive: [1] | [2] | [3] | [4] | [5] | [8] | [10] | [6] | [7]

CC1=NS(=O)(=O)c2cc(Cl)ccc2N1
inactive: [1] | [2] | [3] | [4] | [5] | [8] | [9] | [10] | [6] | [7]

CN=C(NC#N)NCCSCc1nc[nH]c1C
inactive: [1] | [2] | [3] | [4] | [5] | [8] | [10] | [6] | [7]

CC(C)[N+](C)(CCOC(=O)C1c2ccccc2Oc2ccccc21)C(C)C
active: [10] 3.29 µM | [6] 4.65 µM
inactive: [1] | [2] | [3] | [4] | [5] | [8] | [9] | [7]

CCO/C([O-])=N/c1c[n+](N2CCOCC2)no1
inactive: [1] | [2] | [3] | [4] | [5] | [8] | [9] | [6] | [7]

O=C(CCNNC(=O)c1ccncc1)NCc1ccccc1
inactive: [1] | [2] | [3] | [4] | [5] | [8] | [10] | [6] | [7]

CCN(Cc1ccncc1)C(=O)C(CO)c1ccccc1 (stereo not given)
inactive: [1] | [2] | [3] | [4] | [5] | [9] | [10] | [6] | [7]

CC(C(=O)O)c1ccc(CC2CCCC2=O)cc1 (stereo not given)
inactive: [1] | [2] | [3] | [4] | [5] | [8] | [10] | [6]

CCn1cc(C(=O)O)c(=O)c2cc3c(cc21)OCO3
inactive: [1] | [2] | [3] | [4] | [5] | [8]

CC(=O)OC(C)C[N+](C)(C)C (stereo not given)
inactive: [1] | [2] | [3] | [4] | [5] | [8] | [10] | [7]

O=C(CCCN1CCC(O)(c2cccc(C(F)(F)F)c2)CC1)c1ccc(F)cc1
active: [10] 9.28 µM | [6] 13.1 µM
inactive: [1] | [2] | [3] | [4] | [5] | [8] | [7]

CN(C)CC[C@@H](c1ccc(Br)cc1)c1ccccn1
inactive: [1] | [2] | [3] | [4] | [5] | [8] | [7]

O=C(O)CCCCCCCC(=O)O
inactive: [1] | [2] | [3] | [4] | [5] | [8] | [10] | [7]

CCn1nc(C(=O)O)c(=O)c2cc3c(cc21)OCO3
inactive: [1] | [2] | [3] | [4] | [5] | [8] | [6] | [7]

CCN1CCC[C@H]1CNC(=O)c1c(O)c(Cl)cc(Cl)c1OC
inactive: [1] | [2] | [3] | [4] | [5] | [9] | [7]

CC(=O)Oc1cc(C(C)C)c(OCCN(C)C)cc1C
inactive: [1] | [2] | [3] | [4] | [5] | [10] | [6] | [7]

CN1CCN(C2=Nc3ccccc3Oc3ccc(Cl)cc32)CC1
inactive: [1] | [2] | [3] | [4] | [5] | [8] | [7]

CC[N+](C)(C)c1cccc(O)c1
inactive: [1] | [2] | [3] | [4] | [5] | [8] | [6] | [7]

COCCc1ccc(OCC(O)CNC(C)C)cc1 (stereo not given)
inactive: [1] | [2] | [3] | [4] | [5] | [6] | [7]

CC(C)NCC(O)c1cc(O)cc(O)c1 (stereo not given)
inactive: [1] | [2] | [3] | [4] | [5] | [9] | [6] | [7]

Cc1scc2c1N(C(=O)CN1CCN(C)CC1)c1ccccc1NC2=O
inactive: [1] | [2] | [3] | [4] | [5] | [8] | [10] | [7]

O=C(O)CN(CCOCCOCCN(CC(=O)O)CC(=O)O)CC(=O)O
inactive: [1] | [2] | [3] | [4] | [5] | [8] | [6] | [7]

CN(C)CC/C=C1\c2ccccc2COc2ccccc21
inactive: [1] | [2] | [3] | [4] | [5] | [10] | [6] | [7]

CCNC(=O)N1CCN(CCCC(c2ccc(F)cc2)c2ccc(F)cc2)CC1
active: [6] 2.94 µM
inactive: [1] | [2] | [3] | [4] | [5] | [8]

Nc1c2c(nc3ccccc13)CCCC2O (stereo not given)
inactive: [1] | [2] | [3] | [4] | [5] | [8] | [7]

Fc1ccc(C(c2ccc(F)cc2)N2CCN(C/C=C/c3ccccc3)CC2)cc1
inactive: [2] | [3] | [4] | [5] | [7]
active: [1] 12.6 µM | [10] 10.4 µM

CN(C)CCOC(=O)COc1ccc(Cl)cc1
inactive: [1] | [2] | [3] | [4] | [5] | [8] | [7]

NC(=O)N1c2ccccc2C=Cc2ccccc21
inactive: [1] | [2] | [3] | [4] | [5] | [8] | [7]

CSc1ccc(C(=O)c2[nH]c(=O)[nH]c2C)cc1
inactive: [1] | [2] | [3] | [4] | [5] | [8] | [10] | [6] | [7]

CCN1CCc2nc(N)oc2CC1
inactive: [1] | [2] | [3] | [4] | [8] | [10] | [7]

CCN(CC)CCNC(=O)c1ccc(NC(C)=O)cc1
inactive: [1] | [2] | [3] | [4] | [8] | [7]

COc1ccc(CCN(C)CCCC(C#N)(c2cc(OC)c(OC)c(OC)c2)C(C)C)cc1OC (stereo not given)
active: [10] 11.7 µM
inactive: [1] | [2] | [3] | [4] | [8] | [9] | [7]

CCc1cccc(N(C)C(N)=Nc2cccc3ccccc23)c1
inactive: [1] | [2] | [3] | [4] | [8] | [6] | [7]

NCCCNCCSP(=O)(O)O
inactive: [1] | [2] | [3] | [4] | [8] | [9] | [10] | [6] | [7]

OCCN1CCN(CC/C=C2/c3ccccc3Sc3ccc(C(F)(F)F)cc32)CC1
active: [1] 12.6 µM | [10] 6.57 µM
inactive: [2] | [3] | [4] | [8] | [7]

CNCCCN1c2ccccc2CCc2ccccc21
inactive: [1] | [2] | [3] | [4] | [5] | [7]

Cc1ccc(Cl)c(Nc2ccccc2C(=O)O)c1Cl
active: [1] 14.1 µM
inactive: [2] | [3] | [4] | [8] | [10] | [6] | [7]

COCCCC/C(=N\OCCN)c1ccc(C(F)(F)F)cc1
inactive: [1] | [2] | [3] | [4] | [8] | [7]

C[C@]12CCC(=O)C=C1CC[C@@H]1[C@@H]2CC[C@@]2(C)[C@H]1CC[C@]2(O)C(=O)CO
inactive: [1] | [2] | [3] | [4] | [8] | [10] | [7]

Brc1c(NC2=NCCN2)ccc2nccnc12
inactive: [1] | [2] | [3] | [4] | [9] | [10]

NC(=O)c1ncn([C@@H]2O[C@H](CO)[C@@H](O)[C@H]2O)c1O
inactive: [1] | [2] | [3] | [4] | [10] | [7]

CCN(CC)CC(=O)Nc1c(C)cccc1C
inactive: [1] | [2] | [3] | [4] | [8] | [7]

COC(=O)[C@H]1[C@H]2C[C@@H]3c4[nH]c5cc(OC)ccc5c4CCN3C[C@H]2C[C@@H](OC(=O)c2cc(OC)c(OC)c(OC)c2)[C@@H]1OC
active: [1] 11.2 µM | [6] 1.47 µM
inactive: [2] | [3] | [4] | [7]

CN(C)CCCN1c2ccccc2Sc2ccccc21
inactive: [1] | [2] | [3] | [4] | [8] | [6] | [7]

C[N+](C)(C)CCOC(N)=O
inactive: [1] | [2] | [3] | [4] | [8] | [6] | [7]

CN/C(=C\[N+](=O)[O-])NCCSCc1ccc(CN(C)C)o1
inactive: [1] | [2] | [3] | [4] | [8] | [10] | [7]

CCN(CC)CCOCCOC(=O)C1(c2ccccc2)CCCC1
inactive: [1] | [2] | [3] | [4] | [8] | [7]
